Data: PubChem BioAssay (NCATS)
Where “and” joins values, the source holds several entries; their conditions need not be identical. Identical values can stand only once. Results filed as inconclusive are left out. A call without a number means that no potency is given here. Calls of active or inactive are those of the source. Calls come from the whole dose curve; as a rule, active = well fitted inhibition curve with a large enough effect; inconclusive = small, poorly fitted or top-dose-only effect; inactive = no such curve, though single readings can be large or run the other way.

test: Primary qHTS for inhibitors of nuclear receptor binding SET domain protein 2 (NSD2) in an RCH-ACV wild type WT cells (2C) (AID 1645877); conditions: RCH-ACV (leukaemia line) NSD2 WT (2C) viability, CellTiter-Glo, 72 h; series mostly up to 44.9 µM; note: nearly all actives have a fitted effect of over 70% in size
Potency is the fitted concentration of half-maximal effect.

| Structure (SMILES) | Potency | activity change, negative = cell killing |
| --- | --- | --- |
| Cc1ccccc1NC(=O)Nc1ccc(CC(=O)N(C)[C@@H](CC(C)C)C(=O)NCC[C@H](NC(=O)[C@@H]2CCCN2S(=O)(=O)c2cc(Cl)cc(Cl)c2)C(=O)O)cc1 | inactive |  |
| CCO[C@@H]1OC(=O)C[C@@H]1NC(=O)[C@@H]1CCCN1C(=O)[C@@H](NC(=O)c1ccc(N)c(Cl)c1)C(C)(C)C | inactive |  |
| C[C@@H]1COCCN1c1cc(C2(S(C)(=O)=O)CC2)nc(-c2cccc3[nH]ccc23)n1 | 0.459 µM (active) |  |
| N#Cc1cc(F)cc(-c2nc(-c3ccccn3)no2)c1 | inactive |  |
| Cc1cnc(NC(=O)Nc2cc(Br)c(C)cc2OCC2CNCCO2)cn1 (configuration not stated) | 0.578 µM (active) |  |
| O=C(c1cn(Cc2cncn2Cc2ccc(Br)cc2)cc1-c1cccc2ccccc12)N1CCOCC1 | 1.15 µM (active) |  |
| CC(=O)NC1=NN(C(C)=O)C(C)(c2ccccc2)S1 (configuration not stated) | 4.09 µM (active) |  |
| O=C(O)Cc1ccc2oc(-c3ccc(NC(=O)/C=C/c4ccc(Br)cc4)c(F)c3)nc2c1 | inactive |  |
| Cc1cc(OCc2nnc(SC3CCCC3)n2-c2cccnc2)ccc1-c1ccc(S(C)(=O)=O)cc1 | 1.45 µM (active) |  |
| CCOCc1cc(OC)c(-c2ccc(C[C@H](NC(=O)c3c(F)cccc3F)C(=O)O)cc2)c(OC)c1 | inactive |  |
| CNCc1ccc(-c2cc(-c3nc(-c4ccc(S(=O)(=O)C(C)C)cc4)cnc3N)on2)cc1 | 183 nM (active) and 93.4 nM (active) |  |
| COc1cc2ncnc(Nc3cccc(O)c3)c2cc1OC | 3.25 µM (active) |  |
| CCOc1cc(N2CCC(O)CC2)ccc1Nc1ncc2c(n1)N(C1CCCC1)CCC(=O)N2C | 1.83 µM (active) |  |
| NCc1ccc(Nc2ncc(F)c(Nc3ccccc3)n2)cc1 | 4.09 µM (active) |  |
| CC(C)(C)OC(=O)N1CCC(OCc2nc(-c3ccncc3)no2)CC1 | inactive |  |
| Nc1nccn2c(C3CCC(C(=O)O)CC3)nc(-c3cc4cccc(Cl)c4[nH]3)c12 (configuration not stated) | 1.15 µM (active) and 4.17 µM (active) |  |
| CCN1CCN(Cc2ccc(NC(=O)c3ccc(C)c(NC(=O)c4cncc(-c5cccs5)c4)c3)cc2C(F)(F)F)CC1 | 51.5 nM (active) and 186 nM (active) |  |
| c1ccc(N2CCN(CCc3nn[nH]n3)CC2)cc1 | inactive |  |
| CC(NC(=O)C(O)C(C)C)C(=O)NC1C(=O)N(C)CCc2ccccc21 (configuration not stated) | inactive |  |

| Structure (SMILES) | Potency | activity change, negative = cell killing |
| --- | --- | --- |
| Cc1cc(OCc2nc(-c3ccccc3Cl)cs2)ccc1OCC(=O)O | inactive |  |
| C=CC(=O)Nc1cccc(Nc2nc(Nc3ccc(N4CCN(C(C)=O)CC4)cc3OC)ncc2C(F)(F)F)c1 | 2.9 µM (active) |  |
| c1ccc(-c2csc(N3CCOCC3)n2)cc1 | inactive |  |
| CCCCOC(=O)NC(=O)C1c2ccccc2Oc2ccccc21 | inactive |  |
| C[C@@H]1CN(Cc2ncccn2)C[C@H]1c1nc2c(cnn2C2CCOCC2)c(=O)[nH]1 | inactive |  |
| Cc1ccc(S(=O)(=O)Cc2nc(-c3ccc(C(=O)NCc4cccnc4)cc3)oc2C)cc1 | 0.0186 µM (active) |  |
| CC(=O)SCC(=O)c1ccc(NS(=O)(=O)c2ccc(OCCCN(C)C)cc2)nc1 | 1.15 µM (active) |  |
| CC(C)C(CO)Nc1nc(Nc2ccc(C(=O)O)c(Cl)c2)c2ncn(C(C)C)c2n1 (configuration not stated) | inactive |  |
| COc1ccc(-c2cnc(-c3cccc4c3-c3ccccc3C4=O)o2)cc1 | 0.0893 µM (active) |  |
| O=C(CN1C(=O)C2(CCCC2)NCC1c1cc(F)cc(F)c1)Nc1ccc2c(c1)CC1(C2)C(=O)Nc2ncccc21 (configuration not stated) | inactive |  |
| Cc1ccc(NC(=O)Nc2cc(C(F)(F)F)ccc2F)cc1Nc1ccc2c(c1)NC(=O)/C2=C\c1ccc[nH]1 | 20.5 µM (active) |  |
| O=C(O)c1cc(-c2c(-c3ccccc3)nn3ccccc23)n[nH]c1=O | inactive |  |
| Cn1nnc(-c2ccc(-c3ccc(N4C[C@H](CO)OC4=O)cc3F)cn2)n1 | inactive |  |
| O=C1CC2(CCCC2)[C@H](O)C(=O)N1CCCCN1CCN(c2ncccn2)CC1 | inactive |  |
| CCOCCn1nc(CC)c2nc(N3CCC(C(=O)O)CC3)nc(Nc3cc(C)ccn3)c21 | inactive |  |
| Cc1cccc(S(=O)(=O)N2CCC[C@@H]2CCN2CCC(C)CC2)c1 | inactive |  |
| COc1ncc2cc(C(=O)Nc3cc(C(=O)NCc4cccc(Cl)c4)ccc3Cl)c(=O)[nH]c2n1 | 5.8 µM (active) |  |
| CN(C)C(=O)NC1CCC(CCN2CCN(c3cccc(Cl)c3Cl)CC2)CC1 (configuration not stated) |  | 2.1% [at 9.23 µM] (inactive) |
